For 17 compounds, outcome and AC50 results are on record in PubChem BioAssay (EPA / NIEHS).

The nature of test [1]: CCTE_Harrill_HTTr_Apoptosis_MCF7: CCTE's 6-hour Apoptosis Assessment for the High-Throughput Transcriptomics (HTTr) Platform, in MCF-7 cells cultured in DMEM + 10% fetal bovine serum, Harrill Lab (AID 2284011). In outline: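 High-content imaging of CellEvent Caspase 3/7 Green signal follows a six-hour exposure, with eight concentrations per chemical. MCF-7 cells grown in DMEM plus 10% fetal bovine serum; activity fitted in both directions against DMSO.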

Test [2] can be described thus: CCTE_Shafer_MEA_dev_AB: CCTE's Alamar Blue Assay for Cytotoxicity in the Neural Network Formation Assay, Shafer Lab (AID 2284083; active means hit-call score of the fitted dose curve at least 0.9, where 1 is the maximum;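 further: twelve days of exposure from plating with re-dosing on DIV 5 and 9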). In outline: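 Primary rat cortical neurons on PEI-coated 48-well MEA plates, 1.5 x 10^5 cells/well in laminin drop; compound exposure from day 0 of plating for twelve days, renewed at medium changes on DIV 5 and 9. Viability read as resazurin reduction by fluorescence, relative to DMSO.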
(In general: Alamar Blue is a resazurin reagent that responds to reducing activity.)

Test [3] in a line: UKN2_HCS_IMR90_neural_migration: University of Konstanz (UKN) Leist Lab Neural Crest Cell Migration Assay in human induced IMR90 Pluripotent Stem Cells (UKN2) (AID 2284204). The note with it: actives raise or lower the signal. The method in brief: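 High-content imaging of calcein-AM and Hoechst stained cells quantifies migration into a stopper-defined gap after 24 h compound exposure. Neural crest cells from IMR90 iPSC migrated 24 h in EGF/FGF N2-S medium before dosing; DMSO baseline.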

Test [4] in a line: IUF_NPC1b_proliferation_BrdU_72hr: Leibniz Research Institute for Environmental Medicine (IUF) 72-hour Neural Progenitor Cell Bromodeoxyuridine (BrdU) Proliferation Assay (NPC1b) (AID 2284207). In outline:
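Human fetal cortex-derived (GW 16-19) neural progenitor spheres, 0.25-0.35 mm, one per well in EGF/FGF proliferation medium, exposed to compound for 72 h at 37C, pH 7.2-7.6. BrdU incorporation over the final 16 h read by luminescence ELISA, relative to DMSO.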

Test [5] in a line: IUF_NPC1a_proliferation_area_72hr: Leibniz Research Institute for Environmental Medicine (IUF) 72-hour Neural Progenitor Cell Proliferation Area Assay (NPC1a) (AID 2284208). The method in brief: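 Proliferation read as increase in sphere area by phase-contrast imaging over 72 h continuous compound exposure (no renewal) of hNPC spheres grown with EGF/FGF at 37C, 5% CO2. Growth-factor withdrawal served as positive control; DMSO as baseline.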

The nature of test [6]: IUF_NPC1_viability_72hr: Viability Assessment at 72 hours in the Leibniz Research Institute for Environmental Medicine (IUF) Neural Progenitor Cell Proliferation Assay (NPC1) (AID 2284209). In outline: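 Three-day continuous exposure of human neural progenitor spheres under EGF/FGF-driven proliferation; cell viability scored by alamar blue signal versus DMSO.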
Test [7] in a line: CCTE_Mundy_HCI_Cortical_NOG_NeuriteLength: CCTE's Neurite Outgrowth Assay in rat cortical cells for Neurite Length, Mundy Lab (AID 2284213).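 On AC50: neurites imaged about 48 to 50 h after chemical exposure began.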 In outline:
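First, rat primary cortical cells were plated and, 2 h later, given test chemical as a 1/10 dilution. Finally, βIII-tubulin immunostaining enabled automated imaging of neurite length.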

The nature of test [8]: CCTE_Mundy_HCI_Cortical_Synap_Neur_Matur_NeuriteLength: CCTE's Synaptogenesis and Neurite Maturation Assay in rat cortical cells for Neurite Length, Mundy Lab (AID 2284214). In outline: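 DMSO-normalised neurite length, from high-content imaging of anti-MAP2-stained rat cortical cells fixed at DIV 12. Glia were suppressed with AraC (DIV 5) before chemical exposure from DIV 7.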

A short description of test [9]: CCTE_Mundy_HCI_Cortical_Synap_Neur_Matur_NeuriteSpotCountPerNeuron: CCTE's Synaptogenesis and Neurite Maturation Assay in rat cortical cells for Neurite Spot Count per Neuron Count, Mundy Lab (AID 2284215). The method in brief:
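High-content imaging counts synaptophysin puncta along MAP2-labelled neurites per neuron after chemical exposure of rat cortical cells from DIV 7 to termination at DIV 12 (AraC added DIV 5). Loss of signal relative to DMSO.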

Test [10] in a line: CCTE_Mundy_HCI_Cortical_Synap_Neur_Matur_SynapseCount: CCTE's Synaptogenesis and Neurite Maturation Assay in rat cortical cells for Synapse Count, Mundy Lab (AID 2284218). The method in brief: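 Endpoint: synapses/neuron by HCI (synaptophysin puncta on MAP2-labelled neurites, Hoechst nuclei). Rat primary cortical cells, AraC DIV 5, dosed DIV 7, fixed DIV 12; DMSO negative control.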

Test [11] is described as follows: UKN2_HCS_IMR90_cell_viability: Viability Assessment in the University of Konstanz (UKN) Leist Lab Neural Crest Cell Migration Assay in human induced IMR90 Pluripotent Stem Cells (UKN2) (AID 2284233).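 Further: cells exposed to compound for 24 h after a 24 h migration phase.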 In outline: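 After calcein-AM/Hoechst staining, viability is quantified by high-content fluorescence imaging, relative to DMSO, in iPSC (IMR90)-derived neural crest cells. Exposure lasts 24 h, starting after a 24 h migration period on PLO/laminin/fibronectin coating.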

Test [12] is described as follows: IUF_NPC2c_oligodendrocyte_migration_120hr: Leibniz Research Institute for Environmental Medicine (IUF) 120-hour Neural Progenitor Cell Migration Assay for Oligodendrocyte Migration (NPC2c) (AID 2284297).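 Further: O4-positive oligodendrocyte migration distance divided by radial glia migration distance.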 In outline: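 Exposure runs 5 days from differentiation onset at 37C, seven concentrations plus solvent control, DMSO at most 0.1%, applied to primary hNPC spheres on laminin. After fixation, O4 immunostaining gives oligodendrocyte distance from the sphere core, relative to radial glia migration.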

Test [13] is described as follows: IUF_NPC2a_radial_glia_migration_120hr: Leibniz Research Institute for Environmental Medicine (IUF) 120-hour Neural Progenitor Cell Migration Assay for Radial Glia Migration (NPC2a) (AID 2284298). In outline:
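Migration distance in um, sphere core edge to migration-area edge, derived by nuclei-density algorithm from Hoechst images after 120 h compound exposure. Primary hNPC spheres differentiated on poly-D-lysine/laminin in N2 medium, 37C; medium half-replaced day 3.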

A short description of test [14]: IUF_NPC2a_radial_glia_migration_72hr: Leibniz Research Institute for Environmental Medicine (IUF) 72-hour Neural Progenitor Cell Migration Assay for Radial Glia Migration (NPC2a) (AID 2284299). The method in brief:
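Spheres of human primary neural progenitors migrate on poly-D-lysine/laminin under compound exposure at 37C, 5% CO2. The 72 h radial glia migration distance comes from brightfield images, measured manually.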

Test [15] can be described thus: IUF_NPC2b_neuronal_migration_120hr: Leibniz Research Institute for Environmental Medicine (IUF) 120-hour Neural Progenitor Cell Migration Assay for Neuron Migration (NPC2b) (AID 2284300). In outline:
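TUBB3-positive neurons are imaged after 120 h of differentiation, and their mean distance from the sphere edge is normalised to radial glia migration. Single 0.3 mm fetal hNPC spheres on poly-D-lysine/laminin received 7 compound concentrations, ≤0.1% DMSO, refreshed at day 3.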

The nature of test [16]: IUF_NPC3_neuronal_differentiation_120hr: Leibniz Research Institute for Environmental Medicine (IUF) 120-hour Neuronal Differentiation Assay (NPC3) (AID 2284301). In outline: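 Value is percent TUBB3-positive neurons among Hoechst-stained nuclei in the migration area, scored by trained CNN after 120 h differentiation. Primary hNPC spheres on poly-D-lysine/laminin, N2 medium, continuous dosing from day 0, half-refeed day 3; DMSO reference.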

The nature of test [17]: IUF_NPC4_neurite_length_120hr: Leibniz Research Institute for Environmental Medicine (IUF) 120-hour Neuronal Morphology Assay for Neurite Length (NPC4) (AID 2284302). The method in brief:
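Neurite length, the mean in um across TUBB3-stained neurons, is derived by skeletonization of high-content images after 120 h differentiation. Compound exposure, 7 concentrations plus solvent control, ran from plating of hNPC spheres on poly-D-lysine/laminin, with medium half-replaced on day 3.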

Test [18] is described as follows: IUF_NPC2-5_cytotoxicity_72hr: Cytotoxicity Assessment at 72 hours in the Leibniz Research Institute for Environmental Medicine (IUF) Neural Progenitor Cell Migration and Differentiation Assay for Cytotoxicity (NPC2-5) (AID 2284306; active means hit-call score of the fitted dose curve at least 0.9, where 1 is the maximum;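 further: LDH release into supernatant measured by resorufin fluorescence marking membrane damage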). In outline:
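Membrane-integrity cytotoxicity at 72 h, read as LDH-driven resorufin fluorescence in supernatant. hNPC spheres from fetal cortex differentiate on coated plates in N2 medium, 37C, 5% CO2; seven serial compound concentrations plus solvent control (DMSO ≤0.1%).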

Test [19] can be described thus: IUF_NPC2-5_cell_number_120hr: Cell Number Assessment at 120 hours in the Leibniz Research Institute for Environmental Medicine (IUF) Neural Progenitor Cell Migration and Differentiation Assay (NPC2-5) (AID 2284308).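 Further: count of Hoechst-stained nuclei in migration zone around plated human neural progenitor spheres.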 The method in brief: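 Counting of all Hoechst-stained nuclei in the migration area at 120 h, versus DMSO control. Primary hNPC spheres differentiated on poly-D-lysine/laminin in N2 medium at 37C, dosed from day 0 (7 concentrations, DMSO ≤0.1%), half-refed day 3.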

Test [20] can be described thus: IUF_NPC2-5_viability_120hr: Viability Assessment at 120 hours in the Leibniz Research Institute for Environmental Medicine (IUF) Neural Progenitor Cell Migration and Differentiation Assay (NPC2-5) (AID 2284312). In outline: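 Alamar blue resorufin fluorescence read after 5 days of differentiation, with compound present from day 0 and replenished at day 3. Primary hNPC spheres on laminin-coated plates, 37C; seven concentrations plus solvent control, fitted against DMSO.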

Inconclusive results are not listed. The source made the active and inactive calls. How the source made its calls, unless noted: active means hit-call score of the fitted dose curve at least 0.9, where 1 is the maximum; inactive means score below 0.9.

With `COc1ccc2c3c1O[C@H]1[C@@H](O)C=C[C@H]4[C@@H](C2)N(C)CC[C@@]341`, in test [1], the outcome was inactive.
Consider `C[n+]1ccc(-c2cc[n+](C)cc2)cc1`, for which the AC50 (in general, the concentration at which the activity in the assay is half-maximal) in [2] was 2.34 µM (active); in test [7], 29.8 µM (active); in test [8], 0.966 µM (active); in test [9], 0.989 µM (active); in [10] it was 1.01 µM (active); in test [13], 1.98 µM (active). The outcome in [3], in test [4], in test [5], in [6], in [11] and in [12] was inactive. Besides, the outcome in [14], in test [15], in [16], in test [17], in [18] and in test [19] was inactive. Also, the compound was called inactive in [20].
Take `CCCCC(CC)COC(=O)c1cc(Br)c(Br)c(Br)c1Br` (configuration not stated): the outcome in [1] was inactive. Besides, in test [2], the AC50 was 15.1 µM (active).
As to `O=c1[nH]c2c(c(=O)n1C1CCCCC1)CCC2`, the result in test [1] was inactive.
As to `Clc1c(Cl)c(Cl)c2c(c1Cl)Oc1c(Cl)c(Cl)c(Cl)c(Cl)c1O2`, the result in [1] was inactive.
As for `O=S1OC[C@@H]2[C@H](CO1)[C@]1(Cl)C(Cl)=C(Cl)[C@]2(Cl)C1(Cl)Cl` (some centres not stated), in test [1], the outcome was inactive.
As for `COP(=S)(OC)SCC(=O)N(C)C=O`, in test [1], the result was inactive.
Same read-out and setting: the entry for `ClC1=C(Cl)[C@]2(Cl)[C@H]3[C@H]([C@H](Cl)C(Cl)[C@@H]3Cl)[C@@]1(Cl)C2(Cl)Cl` (some centres not stated) is “inactive”; for `Cc1ccc2cc3c(ccc4ccccc43)c3c2c1CC3` it is “inactive”.
Consider `[Cl-].[Cl-].[Cl-].[Pr+3]`, for which the result in test [1] was inactive.
Regarding `CP(=O)(O)CC[C@H](N)C(=O)O`, the outcome in test [2] was inactive.
Take `O=C(O)CCCOC(=O)c1ccccc1C(=O)O`: in test [1], the outcome was inactive.
`CP(=O)(O)CCC(N)C(=O)O` (configuration not stated): the outcome in test [3], in test [4], in test [5], in test [6], in test [11] and in [12] was inactive. Moreover, the result in test [13], in test [14], in test [15], in test [16], in test [17] and in [18] was inactive. The result in test [19] and in test [20] was inactive.
As to `CC(=O)[O-].[Tl+]`, the call in test [2], in test [3], in test [6] and in test [18] was inactive. The AC50 is 82.1 µM (active) in test [4]; 76.8 µM (active) in [5]; 75.3 µM (active) in test [7]; 23.8 µM (active) in [8]; 24.4 µM (active) in test [9]; 31.9 µM (active) in test [10]. In addition, the AC50 in test [11] was 90 µM (active); in test [12] it was 59.4 µM (active); in test [13], 44.2 µM (active); in test [14] it was 62.7 µM (active); in [15] it was 33 µM (active); in [16] it was 50.1 µM (active). For the same compound, the AC50 in test [17] was 34.6 µM (active); in test [19] it was 35.4 µM (active); in test [20] it was 21.6 µM (active).
`C#CCN(C)[C@H](C)Cc1ccccc1`: the result in [2], in test [7], in test [8], in test [9] and in test [10] was inactive.
As for `CCOP(=O)(Oc1cnc(C(C)(C)C)nc1)OC(C)C` (configuration not stated), the figures for the AC50 in [2] and in [4] were 11.7 µM (active) and 2.63 µM (active), respectively. The compound was called inactive in test [3], in [5], in [6], in [7], in test [8] and in test [9]. Also, the compound was classed as inactive in test [10], in test [11], in [12], in [13], in test [14] and in test [15]. For the same compound, the outcome in test [16], in test [17], in [18], in test [19] and in test [20] was inactive.
On to `CC1(C)C(C=C(Cl)c2ccc(Cl)cc2)C1C(=O)OC(C#N)c1ccc(F)c(Oc2ccccc2)c1` (configuration not stated), for which the half-maximal activity concentration (AC50) in test [2] was 17.1 µM (active); in [7], 50 µM (active); in test [8], 61.6 µM (active); in test [9], 72 µM (active); in test [10] it was 75.2 µM (active). Besides, the compound was called inactive in test [3], in test [4], in test [5], in test [6], in test [11] and in [12]. Moreover, the call in test [13], in test [14], in test [15], in [16], in [17] and in test [18] was inactive. Moreover, the result in test [19] and in test [20] was inactive.
